Assay outcomes: PubChem BioAssay, several laboratories
Most compounds without a hit are left out; they make up all but 22% or so of the library.
CYP2C9 activ = human CYP2C9 activators, primary screen, biochemical, luminescence; activation factor at 5 µM; 96,000 compounds, 1.4% hits; recombinant CYP2C9, luciferin-H conversion; active compounds read high; factor 1 = untreated enzyme, 0 = blocked; Cytochrome P450 2C9 (Homo sapiens), P11712;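 active = activation factor of 2 or more for CYP2C9 at a 5 µM dose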;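 note: 0 = sulfaphenazole-blocked wells and 1 = vehicle-only wells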
Target sequence (P11712 whole entry, looked up): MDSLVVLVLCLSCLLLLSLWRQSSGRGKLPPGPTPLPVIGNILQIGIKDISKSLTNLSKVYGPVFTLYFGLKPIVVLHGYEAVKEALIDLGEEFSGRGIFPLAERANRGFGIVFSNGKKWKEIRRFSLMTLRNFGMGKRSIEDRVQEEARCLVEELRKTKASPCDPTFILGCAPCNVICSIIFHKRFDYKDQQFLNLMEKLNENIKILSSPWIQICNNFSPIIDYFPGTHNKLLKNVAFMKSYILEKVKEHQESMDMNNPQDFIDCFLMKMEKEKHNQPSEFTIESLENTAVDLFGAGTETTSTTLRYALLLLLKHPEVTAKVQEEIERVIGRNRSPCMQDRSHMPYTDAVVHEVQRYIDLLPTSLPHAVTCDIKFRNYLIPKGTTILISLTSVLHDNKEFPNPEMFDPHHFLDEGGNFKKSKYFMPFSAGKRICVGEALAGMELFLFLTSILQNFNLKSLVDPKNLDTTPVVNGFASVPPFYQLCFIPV
CYP2C19 inhib = blockers of cytochrome P450 2C19 activity – biochemical, luminescence, ADME assay, primary screen; P33261; CYP2C19 Supersomes, luciferin-H EGE luminescence, 30 min; inhibition, % at 5 µM; 96,000 compounds, 21% hits; AID 778, 2007;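 active = CYP2C19 inhibition above a set limit at 5 µM in the primary screen, cut at about 50% in these data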;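 note: plate controls were negative control wells for no effect and 2.5 mM tranylcypromine positive control for full effect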
CYP2C19 activ = human CYP2C19 activators, primary screen, biochemical, luminescence | Cytochrome P450 2C19 (Homo sapiens), P33261 | recombinant CYP2C19, luciferin-H EGE luminescence; active compounds read high; 0 = fully inhibited enzyme, 1 = untreated enzyme | activation factor at 5 µM | 96,000 tested, under 10 active | AID 1025, 2008;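 active = activation factor of at least 2 at 5 µM in the primary screen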;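 note: 0 = wells with 2.5 mM tranylcypromine and 1 = vehicle-only wells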
Measles CPE = compounds protecting cells from measles virus cytopathic effect, primary screen, measles RdRp inhibitor project, single point, MLSMR library, absorbance | Measles virus-infected cells, CPE protection | protection (pct of control), % at 4 µM | 140,000 compounds, 1.5% hits | AID 841, 2007; in the data active = protection mostly above about 24%, no sharp cut-off; inactive = mostly below about 26%
CYP2C9 inh = blockers of cytochrome P450 2C9 activity – biochemical, luminescence, ADME assay, primary screen; P11712; CYP2C9 Supersomes, luciferin-H conversion; inhibition, % at 5 µM; 96,000 compounds, 20% hits;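 active = blocking of liver enzyme CYP2C9 beyond about 50% at 5 µM, limit read from the data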
* hit, by the source's call.

`CSc1nc2[nH]c3c(c2c2ncnn12)CCCC3` gave CYP2C9 activ 0.8, CYP2C19 inhib 8.2, CYP2C19 activ 0.9, Measles CPE 13.5 and CYP2C9 inh 20.4.
`CN(C)S(=O)(=O)c1ccc(C(=O)Oc2ccccc2)cc1` gave CYP2C9 activ 1, CYP2C19 inhib 22.4, CYP2C19 activ 0.8, Measles CPE 33.1 and CYP2C9 inh -4.2.
Screening COc1ccc(Cl)cc1NC(=O)CN1CCC(n2nnc3cc(F)ccc32)CC1 returned CYP2C9 activ 0.8, CYP2C19 inhib 75.7*, CYP2C19 activ 0.2, Measles CPE 4.7 and CYP2C9 inh 18.7.
For O=C1OC(c2ccccc2)=C/C1=C/N1CCOCC1 the results were Measles CPE 30.3.
Screening COc1cccc2c(=O)c(SC(F)(F)C(F)C(F)(F)F)c(C)[nH]c12 (stereo not drawn) returned CYP2C9 activ 0.7, CYP2C19 inhib 43.7, CYP2C19 activ 0.6, Measles CPE -1.9 and CYP2C9 inh 33.9.
`CS(=O)(=O)N(CCc1ccccc1)CC(=O)NCc1ccc2c(c1)OCO2` gave CYP2C9 activ 0.7, CYP2C19 inhib 30.6, CYP2C19 activ 0.7, Measles CPE 46.6 and CYP2C9 inh 30.9.
For CC1(C)CC(=O)C(C=NCCN2CCN(C(=S)Nc3ccc(F)cc3)CC2)=C(O)C1 the results were CYP2C9 activ 0.8, CYP2C19 inhib 75.2*, CYP2C19 activ 0.2, Measles CPE 12.8 and CYP2C9 inh 18.5.
CCOC(=O)C1=C(C)N(c2ccc(Cl)cc2)C(=O)NC1c1cccc([N+](=O)[O-])c1 (stereo not drawn) was read as Measles CPE 26.9.
Screening NC(=S)n1[nH]c(-c2ccc([N+](=O)[O-])cc2)c(N=Nc2ccc(O)cc2)c1=O returned CYP2C9 activ 0.2, CYP2C19 inhib -2.7, CYP2C19 activ 1, Measles CPE 6.2 and CYP2C9 inh 75.5*.
Clc1ccc(-n2ncc3c(NCCN4CCOCC4)ncnc32)cc1 was read as CYP2C9 activ 1, CYP2C19 inhib 12.6, CYP2C19 activ 0.9, Measles CPE 12.1 and CYP2C9 inh 2.2.
Screening CN1C(=O)/C(=C/c2ccccc2OCc2cccc(F)c2)N(C)C1=S returned CYP2C9 activ 0.6, CYP2C19 inhib 32.2, CYP2C19 activ 0.7, Measles CPE 21.9 and CYP2C9 inh 36.1.
CCOC(=O)C(C)N1N=C(/C=C/c2ccc(OC)cc2)CCC1=O (stereo not drawn) was read as CYP2C9 activ 0.7, CYP2C19 inhib 19.2, CYP2C19 activ 0.8, Measles CPE 14.0 and CYP2C9 inh 32.0.
Cc1nn(C)cc1CNC(=O)COc1ccc(Cl)cc1Cl was read as Measles CPE 21.8.
Screening Cc1ccc(C2=CC(C)(c3ccc(C)cc3)Nc3nc(C(F)(F)F)nn32)cc1 (stereo not drawn) returned Measles CPE 12.8.
Cc1ccc(S(=O)(=O)N(C)CCCC(=O)Nc2ccncc2)cc1 was read as CYP2C9 activ 0, CYP2C19 inhib 98.6*, CYP2C19 activ 0, Measles CPE 15.4 and CYP2C9 inh 96.5*.
`CCCCOc1ccc(C(=O)Oc2ccc(C)nc2)cc1` gave CYP2C9 activ 0.5, CYP2C19 inhib 20.1, CYP2C19 activ 0.8, Measles CPE 25.2 and CYP2C9 inh 54.9*.
Screening CCCC(=O)Nc1ccc(C(=O)Nc2cccc(OC)c2)cc1 returned Measles CPE 2.1.
O=C(CC(c1ccccc1)c1ccccc1O)NCCN1CCOCC1 (stereo not drawn) was read as CYP2C9 activ 0.5, CYP2C19 inhib 54.3*, CYP2C19 activ 0.5, Measles CPE 49.9 and CYP2C9 inh 45.7.
Screening CCNc1nc(Oc2ccc(=O)n(-c3ccccc3)n2)nc(N2CCOCC2)n1 returned CYP2C9 activ 0.7, CYP2C19 inhib 29.9, CYP2C19 activ 0.7, Measles CPE 23.6 and CYP2C9 inh 27.6.
For Cc1ccc(NC(=O)CN(c2ccc(C)cc2)S(=O)(=O)c2cccc3nonc23)cc1 the results were Measles CPE 3.4.
O=S(=O)(c1ccccc1)N(CC(O)Cn1c2ccccc2c2ccccc21)c1ccccc1 (stereo not drawn) was read as CYP2C9 activ 0.2, CYP2C19 inhib 49.8, CYP2C19 activ 0.5, Measles CPE 12.6 and CYP2C9 inh 78.6*.
For CCn1c(C)c(C(C)=O)c(N2CCN(C(=O)c3ccco3)CC2)nc1=S the results were CYP2C9 activ 1, CYP2C19 inhib 4.8, CYP2C19 activ 1, Measles CPE 6.3 and CYP2C9 inh -4.9.
CC(C(=O)Oc1ccc2c(c1)OCO2)N1C(=O)c2ccccc2C1=O (stereo not drawn) was read as CYP2C9 activ 0.6, CYP2C19 inhib 61.7*, CYP2C19 activ 0.4, Measles CPE 19.3 and CYP2C9 inh 42.0.
For CCOC(=O)N1CCN(c2ncnc3c2[nH]c2ccc(OC)cc23)CC1 the results were CYP2C9 activ 0.6, CYP2C19 inhib 56.0*, CYP2C19 activ 0.4, Measles CPE 1.9 and CYP2C9 inh 38.7.
For Cc1cc(C)n(-c2nc3c(c(=O)[nH]c(=O)n3C)n2Cc2cccc(Br)c2)n1 the results were CYP2C9 activ 0.5, CYP2C19 inhib 55.4*, CYP2C19 activ 0.4, Measles CPE 37.0 and CYP2C9 inh 45.6.
CCOC(=O)C1=C(C)NC(=O)NC1c1ccc(OCC(=O)OC)c(OC)c1 (stereo not drawn) was read as CYP2C9 activ 0.8, CYP2C19 inhib 17.6, CYP2C19 activ 0.8, Measles CPE 8.5 and CYP2C9 inh 21.0.
`O=C1CCC(=O)N1c1ccc(CSc2nnnn2C2CCCCC2)cc1` gave CYP2C9 activ 0.6, CYP2C19 inhib 33.0, CYP2C19 activ 0.7, Measles CPE 19.4* and CYP2C9 inh 40.4.
`CC1CCc2c(sc(NC(=O)c3ccc(Cn4cc([N+](=O)[O-])cn4)o3)c2C#N)C1` (stereo not drawn) gave CYP2C9 activ 1.1, CYP2C19 inhib -2.0, CYP2C19 activ 1, Measles CPE 2.9 and CYP2C9 inh -9.0.
O=C(Nc1ccc(Cl)cc1)N(Cc1cccnc1)Cc1ccco1 was read as CYP2C9 activ 0.1, CYP2C19 inhib 99.7*, CYP2C19 activ 0, Measles CPE 20.7 and CYP2C9 inh 89.5*.
Cc1c(C(=O)NCC2CCCO2)oc2ccc(S(=O)(=O)N3CC(C)CC(C)C3)cc12 (stereo not drawn) was read as CYP2C9 activ 0.4, CYP2C19 inhib 33.9, CYP2C19 activ 0.7, Measles CPE 11.2 and CYP2C9 inh 58.9*.
For Cc1onc(-c2c(F)cccc2Cl)c1C(=O)N1CCc2ccccc2C1 the results were CYP2C9 activ 0.3, CYP2C19 inhib 95.6*, CYP2C19 activ 0, Measles CPE 12.9 and CYP2C9 inh 68.0*.
CCN=C(NCC)SC1CC(=O)N(c2cccc(OC)c2)C1=O (stereo not drawn) was read as CYP2C9 activ 2.1*, CYP2C19 inhib 78.7*, CYP2C19 activ 0.2, Measles CPE 8.1 and CYP2C9 inh -109.8.
Screening O=C(Cn1nnc(-c2cccc(C(F)(F)F)c2)n1)NC(=O)NCc1ccco1 returned CYP2C9 activ 1.9, CYP2C19 inhib -7.1, CYP2C19 activ 1.1, Measles CPE 4.3 and CYP2C9 inh -90.6.
CCc1cccc2c(C(=O)CSc3nnc(-c4ccoc4C)n3C)c[nH]c12 was read as CYP2C9 activ 0.5, CYP2C19 inhib 65.0*, CYP2C19 activ 0.3, Measles CPE 8.0 and CYP2C9 inh 52.6*.
